Our source for the outcome and AC50 values is PubChem BioAssay (EPA / NIEHS).

Active and inactive are the calls of the source. The calls were made as follows: active = hit-call score of the fitted dose curve at least 0.9, where 1 is the maximum; inactive = score below 0.9.

Read-out in assay [1]: Human Leukocyte Antigen - DR isotype (HLADR), HLA-DRA (gene 3122)
Put plainly: BSK_BE3C_HLADR: BioMAP Diversity Plus: BE3C Assay for Human Leukocyte Antigen - DR isotype (HLADR) Biomarker Activity (AID 2283032). To be noted: primary human bronchial epithelial cells; actives raise or lower the signal. Summed up:
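BioMAP BE3C format: human bronchial epithelium, 24 h compound treatment, ELISA detection of HLA-DR, with bidirectional analysis relative to DMSO.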

Read-out in assay [2]: Vascular cell adhesion molecule 1 (VCAM1), VCAM1 (gene 7412)
The assay is described as follows: BSK_4H_VCAM1: BioMAP Diversity Plus: 4H Assay for Vascular cell adhesion molecule 1 (VCAM1) Biomarker Activity (AID 2283033).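 As to outcome: cell-surface VCAM-1 protein measured by ELISA.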 The conditions noted are these: primary human endothelial cells (HUVEC); actives raise or lower the signal. Summed up:
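In this human endothelial (HUVEC) system, biomarker ELISA was run 24 h after compound addition, and total protein in parallel wells was assessed by SRB at 560 nm; DMSO served as negative control.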

Read-out in assay [3]: Interferon-gamma inducible Protein 10 (IP10), CXCL10 (gene 3627)
The assay is described as follows: BSK_BE3C_IP10: BioMAP Diversity Plus: BE3C Assay for Interferon-gamma inducible Protein 10 (IP10) Biomarker Activity (AID 2283034). To be noted: primary human bronchial epithelial cells; actives raise or lower the signal. Summed up:
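BE3C cells (human bronchial epithelial, primary); 24 h exposure; ELISA for IP-10; DMSO-referenced bidirectional fit.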

Read-out in assay [4]: Monokine induced gamma interferon (MIG), CXCL9 (gene 4283)
The assay is described as follows: BSK_BE3C_MIG: BioMAP Diversity Plus: BE3C Assay for Monokine induced gamma interferon (MIG) Biomarker Activity (AID 2283035).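 Also: MIG protein measured by ELISA in BE3C cultures after 24 h of dosing.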 The conditions noted are these: primary human bronchial epithelial cells; actives raise or lower the signal. Summed up:
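ELISA quantified MIG after 24 h exposure of primary bronchial epithelial cultures, analysed in both directions relative to DMSO. Cytotoxicity tracked in parallel cultures by sulforhodamine B staining.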

Read-out in assay [5]: Plasminogen activator inhibitor-1 (PAI1), SERPINE1 (gene 5054)
The assay is described as follows: BSK_BE3C_PAI1: BioMAP Diversity Plus: BE3C Assay for Plasminogen activator inhibitor-1 (PAI1) Biomarker Activity (AID 2283037). To be noted: primary human bronchial epithelial cells; actives raise or lower the signal. Summed up:
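In this multiplexed primary-cell system, bronchial epithelial cells receive test chemical and are sampled at 24 h. PAI-1 is read by ELISA, with DMSO serving as negative control for bidirectional fitting.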

Read-out in assay [6]: urokinase plasminogen activator (uPA), PLAU (gene 5328)
Put plainly: BSK_BE3C_uPA: BioMAP Diversity Plus: BE3C Assay for urokinase plasminogen activator (uPA) Biomarker Activity (AID 2283038).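 Also: uPA protein level quantified by ELISA in cell cultures; uPA read one day after compound addition.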 The conditions noted are these: primary human bronchial epithelial cells; actives raise or lower the signal. Summed up:
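ELISA read-out of uPA in human lung primary bronchial epithelial cultures, 24 h post-dosing. Gain or loss of signal fitted bidirectionally relative to DMSO baseline; cytotoxicity checked in parallel cultures via SRB total protein stain.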

Read-out in assay [7]: Urokinase-type plasminogen activator receptor (uPAR), PLAUR (gene 5329)
The assay is described as follows: BSK_BE3C_uPAR: BioMAP Diversity Plus: BE3C Assay for Urokinase-type plasminogen activator receptor (uPAR) Biomarker Activity (AID 2283039).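 Also: uPAR protein level measured by ELISA on the cells; cells exposed to compound for one day before measurement.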 The conditions noted are these: primary human bronchial epithelial cells; actives raise or lower the signal. Summed up:
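Chemically treated human bronchial epithelial cells (lung primary) are assayed for uPAR by ELISA after 24 h, with data fitted in both directions using DMSO as negative control.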

Read-out in assay [8]: Interleukin-6 (IL6), IL6 (gene 3569)
Put plainly: BSK_CASM3C_IL6: BioMAP Diversity Plus: CASM3C Assay for Interleukin-6 (IL6) Biomarker Activity for (AID 2283040). The conditions noted are these: primary human coronary artery smooth muscle cells; actives raise or lower the signal.

Read-out in assay [9]: Transforming growth factor beta 1 (TGFb1), TGFB1 (gene 7040)
The assay is described as follows: BSK_BE3C_TGFb1: BioMAP Diversity Plus: BE3C Assay for Transforming growth factor beta 1 (TGFb1) Biomarker Activity (AID 2283036;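 also: TGF-b1 protein level measured by ELISA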). To be noted: primary human bronchial epithelial cells; actives raise or lower the signal. Summed up:
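TGF-b1 measured via ELISA, 24 h after chemical dosing of human bronchial epithelial cells (BE3C). Overt cytotoxicity assessed in parallel by SRB (0.1%, TCA-fixed, 560 nm); analysis bidirectional relative to DMSO.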

Regarding `Cc1ncc([C@@H](CCCCCCc2ccc3c(n2)NCCC3)CC(=O)O)cn1`, the result in assay [1], in [2], in assay [3], in assay [4], in assay [5] and in assay [6] was inactive. Besides, the result in [7] and in assay [8] was inactive.
For the compound `OCCOCCOCCO`, the outcome in [1], in [2], in assay [3], in [4], in assay [5] and in assay [6] was inactive. Further, the result in [7] and in [8] was inactive.
As for `O=C(O)[C@H](O)[C@@H](O)C(=O)O`, the outcome in [1], in assay [2], in [3], in assay [4], in [5] and in [7] was inactive. Further, the result in assay [8] was inactive.
On to `O=S(=O)(O)c1ccc(N=Nc2c(O)ccc3cc(S(=O)(=O)O)ccc23)cc1`, for which the outcome in assay [1], in [2], in assay [3], in assay [4], in assay [9] and in assay [5] was inactive. Besides, the result in assay [7] and in assay [8] was inactive.
For the compound `CCc1ccc(O)c(C(C)(C)C)c1`, the result in assay [1], in assay [3], in [4], in assay [9], in assay [5] and in assay [7] was inactive. Further, the result in assay [8] was inactive. Moreover, in [2], the half-maximal activity concentration (AC50) is 31.1 µM (active).
Consider `Cc1cccc(O)c1C`, for which the outcome in assay [1], in assay [2], in assay [3], in assay [4], in assay [5] and in assay [6] was inactive. In addition, the outcome in assay [7] and in [8] was inactive.
With `CCCOc1ccc(S(=O)(=O)N2CCN(CC)CC2)cc1-c1nc2c(CC)n(Cc3ccccn3)nc2c(=O)[nH]1`, the result in assay [1], in [2], in assay [3], in assay [4], in [5] and in assay [6] was inactive. Further, the result in [7] and in assay [8] was inactive.
As to `CCCCCCCCCC`, the result in assay [1], in assay [2], in assay [3], in assay [4], in assay [5] and in [7] was inactive. In addition, the result in [8] was inactive.
With `O=S1(=O)CCCO1`, the result in [1], in assay [2], in assay [3], in [4], in assay [5] and in [7] was inactive. Also, the outcome in assay [8] was inactive.
For `CCCCCCOC(=O)CC(CC(=O)OCCCCCC)(OC(=O)CCC)C(=O)OCCCCCC`, the result in [1], in [2], in assay [3], in assay [4], in assay [5] and in assay [7] was inactive. The outcome in assay [8] was inactive.
Turning to `CC(C)C(=O)Nc1ccc([N+](=O)[O-])c(C(F)(F)F)c1`, the outcome in assay [1], in assay [2], in assay [3], in [4], in assay [5] and in assay [7] was inactive. Besides, the result in assay [8] was inactive.
For the compound `COS(C)(=O)=O`, the result in assay [1], in assay [2], in [3], in assay [4], in [5] and in assay [6] was inactive. For the same compound, the outcome in assay [7] and in [8] was inactive.
For `OC(O)(C(F)C(O)(O)C(F)(F)F)C(F)(F)F`, the outcome in assay [1], in assay [2], in assay [3], in [4], in assay [5] and in [7] was inactive. Besides, in assay [8], the outcome was inactive.
Regarding `CCCC(CCC)C(=O)O`, the result in [1], in assay [2], in assay [3], in [4], in assay [5] and in assay [6] was inactive. Further, the result in assay [7] and in assay [8] was inactive.
As for `c1ccc2c(c1)-c1cccc3c1c-2cc1ccccc13`, the outcome in assay [1], in assay [2], in assay [3], in assay [4], in [5] and in assay [7] was inactive. Besides, in assay [8], the result was inactive.
As to `OCCNCCO`, the outcome in assay [1], in [2], in assay [3], in assay [4], in assay [5] and in assay [7] was inactive. Further, the result in assay [8] was inactive.
Consider `FC(F)(F)C(F)(F)C(F)(F)C(F)(F)C(F)(F)C(F)(F)I`, for which the result in [1], in assay [2], in assay [3], in assay [4], in [5] and in [6] was inactive. Further, the result in [7] and in assay [8] was inactive.
In the case of `Cn1cc[nH]c1=S`, the result in assay [1], in [2], in assay [3], in assay [4], in assay [5] and in assay [7] was inactive. Moreover, in assay [8], the result was inactive.
On to `CCOc1ccc2[nH]cc(C(=O)NCc3ccccc3)c(=O)c2n1`, for which the result in [1], in [2], in assay [3], in assay [4], in assay [5] and in assay [7] was inactive. In addition, the result in [8] was inactive.
As to `c1ccc2cc3ccccc3cc2c1`, the result in [1], in assay [2], in [3], in assay [4], in [5] and in [6] was inactive. Further, the outcome in assay [7] and in assay [8] was inactive.
On to `O=S(=O)(O)CCC(F)(F)C(F)(F)C(F)(F)C(F)(F)C(F)(F)C(F)(F)F`, for which the outcome in assay [1], in assay [2], in assay [3], in assay [4], in [5] and in assay [6] was inactive. The outcome in [7] and in assay [8] was inactive.
Consider `OCCC(F)(F)C(F)(F)C(F)(F)C(F)(F)F`, for which the outcome in [1], in assay [2], in [3], in [4], in [5] and in assay [7] was inactive. Besides, the outcome in assay [8] was inactive.
For `FC(F)=C(F)C(F)(F)C(F)(F)C(F)(F)C(F)(F)C(F)(F)C(F)(F)F`, the outcome in [1], in [2], in [3], in [4], in assay [5] and in assay [6] was inactive. For the same compound, the outcome in assay [7] and in assay [8] was inactive.

One may read the AC50 as the concentration giving half of the maximal activity seen.
